Screening data: PubChem, several laboratories
TRPM1 prom inh = inhibitors of MITF-driven TRPM1 promoter in melanoma cells | SK-MEL-5 TRPM1 promoter luciferase, 24 h | inhibition, % at 12.5 µM | actives 0.83% (n = 330,000) | AID 488899;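 active means mean inhibition across replicates of 60% or more, whatever share of single replicates reaches that level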
Peg3 prom inh-1 = inhibitors of Peg3 promoter | HeLa PEG-Prom luciferase reporter, luminescence, overnight | inhibition, % at 20 µM | actives 1.7% (n = 360,000) | AID 588405;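 active means inhibition of at least 50% at 20 µM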
Shn3 3UTR inh = Schnurri-3 reporter inhibition in Clone20 osteoblasts | Clone20 osteoblast Shn3 3'UTR firefly luciferase, 24 h | inhibition, % at 12.5 µM | actives 0.52% (n = 360,000) | AID 588674;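 active means mean inhibition of at least 75% with every replicate also reaching 75%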
EBV LMP1 NFkB = reduces LMP1-driven NF-kappaB luciferase signal; inhibition, % at 12.5 µM; LMP1-induced NF-kappaB luciferase reporter cells, luminescence; actives 0.69% (n = 350,000); in the data active means inhibition above about 41%
CF NFkB inh = cystic fibrosis NF-kB activation inhibition | KKLEB NF-kB-GFP reporter, PAF-induced, GFP fluorescence overnight | inhibition, % at 5 µM | actives 0.86% (n = 360,000) | AID 588850;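 active means at least 50% inhibition at 5 µM, scaled per plate between neutral and stimulator controls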;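 further: PAF is a Pseudomonas aeruginosa culture filtrate used as stimulus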
KKLEB cytotox = CF airway cell cytotoxicity counter-screen. KKLEB CF airway cells viability, ATPlite luminescence, overnight; stronger effect = lower value; cells stimulated with P. aeruginosa culture filtrate. activity change (cytotoxicity), % at 5 µM. actives 0.36% (n = 360,000). AID 602141;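 active means corrected activity change at or below -50% at 5 µM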
Peg3 prom inh-2 = confirmation of Peg3 promoter inhibitors; AID 602417; shares compounds with Peg3 prom inh-1; inhibition, % at 20 µM; actives 84% (n = 1,300); HeLa PEG-Prom luciferase reporter, luminescence, overnight;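 active means at 20 µM dose, 40% or more inhibition averaged across four replicates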
Of the large screens only hits and unclear results are named; the others gave an inactive call (follow-up assays come after a bar, where shown); ! = not active in a repeat. In the library only some 2.9% were active in any assay of this set; here they are far more common.

Cc1c(/C(O)=C2/C(=O)C(=O)N(Cc3cccnc3)C2c2ccccn2)cnn1-c1ccccc1 (centres undefined)	Peg3 prom inh-1 65.8 | Peg3 prom inh-2 59.0
CCN1CCN(CCNC(=O)c2ccc(/C=C3\Sc4ccccc4N(Cc4ccccc4F)C3=O)cc2)CC1	Peg3 prom inh-1 108.9 | Peg3 prom inh-2 99.4
CC(=O)OCC(=O)C1(O)CCC2C3CC(F)C4=CC(=O)CCC4(C)C3C(=O)CC21C (centres undefined)	none
CN(C)c1ccc(/C=N/NC(=O)c2nnn(-c3nonc3N)c2COc2ccc(F)cc2)cc1	Peg3 prom inh-1 87 | Peg3 prom inh-2 51
CCOc1ccc(CCN2C(=S)N([C@@H](CC(C)C)CN3CCCC3CN3C(=S)NC[C@@H]3CC(C)C)C[C@@H]2CC(C)C)cc1 (some centres undefined)	none
Nc1nc(Nc2ccccc2)nc2ccccc12	none
CN=c1sc2c(n1C)C(=O)c1ccccc1C2=O	TRPM1 prom inh 92.7, Peg3 prom inh-1 88.2, CF NFkB inh 82.5, KKLEB cytotox -67.2 | Peg3 prom inh-2 91.2
c1ccc(NCCC2OCC3(CO2)COC(CCNc2ccccc2)OC3)cc1 (centres undefined)	none
COC(=O)c1ccc(CNC(=O)Cn2cnc3c(NCc4ccccc4)ncnc32)cc1	Peg3 prom inh-1 63 | Peg3 prom inh-2 47
Cc1ccc(C(=O)n2c(N)nc3ccccc32)cc1	TRPM1 prom inh 66.6, Peg3 prom inh-1 79.9, EBV LMP1 NFkB 64.7 | Peg3 prom inh-2 inactive
CC(C)(C)c1ccc(C(=O)N2CCC2(C)C(=O)Nc2cnc3ccccc3c2)cc1 (centres undefined)	none (no result: TRPM1 prom inh, EBV LMP1 NFkB)
O=C(CN1C(=O)S/C(=C\c2ccccc2)C1=O)NNC(=O)c1ccccc1O	none
CC(=O)c1ccc(Nc2nc(C(N)Cc3ccc(C(F)(F)F)cc3)cs2)cc1 (centres undefined)	none (no result: TRPM1 prom inh, EBV LMP1 NFkB)
COc1cc(/C=C2\SC(=S)N(CCC(=O)N3CCCCC3)C2=O)cc(OC)c1OC	Peg3 prom inh-1 68 | Peg3 prom inh-2 47
CN(C)CCNc1ccc(CO)c2oc3ccc(O)cc3c(=O)c12	Peg3 prom inh-1 96.9 | Peg3 prom inh-2 90.4
C=CCCC(=O)N1C[C@H]2CON(C)[C@H]2C[C@H]1c1ccc(N2CCCCC2)cc1	none (no result: TRPM1 prom inh, EBV LMP1 NFkB)
COc1ccc(C(=O)N(C)CCOc2ccc(Cl)cc2)cc1S(=O)(=O)N1CCCC1	none (no result: TRPM1 prom inh)
O=C1CCC2S/C(=C/Nc3ccc(C(F)(F)F)cc3)C(=O)N12 (centres undefined)	TRPM1 prom inh 86.1, Peg3 prom inh-1 66.9, EBV LMP1 NFkB 51.3 | Peg3 prom inh-2 89.5
CN(C)c1ccc(/C=C(\C#N)c2ccccn2)cc1	TRPM1 prom inh 68.3, Peg3 prom inh-1 78.2, EBV LMP1 NFkB 59.7, KKLEB cytotox -90.8 | Peg3 prom inh-2 49.3
COCCNC(=O)C1(C)CCN(C(=O)c2cccnc2Oc2ccccc2)C1 (centres undefined)	none (no result: TRPM1 prom inh, EBV LMP1 NFkB)
Cc1ccc2nc(N(CCCN(C)C)C(=O)c3ccc4c(c3)CCCC4)sc2c1	TRPM1 prom inh inconclusive, Peg3 prom inh-1 107.6 | Peg3 prom inh-2 97.9
CCN(CC)S(=O)(=O)c1cccc(C(=O)N/N=C(\C)c2ccc(O)cc2O)c1	TRPM1 prom inh 71, Peg3 prom inh-1 52, Shn3 3UTR inh 93 | Peg3 prom inh-2 65
Cc1noc(C)c1S(=O)(=O)Nc1ccccc1Oc1ccccc1	none
O=C(Nc1ncccc1O)c1ccc2c(c1)OCCO2	none
C=CCn1c(O)c(C2=c3ccccc3=NC2=O)c2ccccc21	none
CCN1C(=O)C(=Cc2cccc(OC)c2Oc2ccc([N+](=O)[O-])cc2[N+](=O)[O-])SC1=S	TRPM1 prom inh 88, Peg3 prom inh-1 108, Shn3 3UTR inh 99, CF NFkB inh 88, KKLEB cytotox -84 | Peg3 prom inh-2 72
COc1cc([N+](=O)[O-])c2nc(C(=O)O)ccc2c1	none
CC(=O)N1CCc2c(sc(NC(=O)C3CC3)c2-c2nc3ccccc3s2)C1	none
CN(CCc1ccccc1)C(=O)CC1C(=O)NCCN1Cc1ccccn1 (centres undefined)	none (no result: TRPM1 prom inh)
CCOc1ccc(/C=N/NC(=O)c2nnn(-c3nonc3N)c2COc2ccc(F)cc2)cc1	Peg3 prom inh-1 54 | Peg3 prom inh-2 inactive
Cc1cc(C(=O)CSc2nnc3ccccn23)c(C)n1-c1ccccc1	TRPM1 prom inh 78, Peg3 prom inh-1 101, EBV LMP1 NFkB 81 | Peg3 prom inh-2 81
CN1CCC(N2CCN(C3CN(Cc4ccc(F)cc4)S(=O)(=O)C3)CC2)CC1 (centres undefined)	none (no result: TRPM1 prom inh, EBV LMP1 NFkB)
COc1ccc(-c2c(-c3cc(OC)cc(OC)c3)n(C)c3ccc(-c4ccc(S(N)(=O)=O)cc4)cc23)cc1	Peg3 prom inh-1 53.1 | Peg3 prom inh-2 inactive
Fc1ccc(-n2nnc(-c3cccnc3)n2)cc1	none
CC1(C(=O)Nc2ccc3c(c2)OCCO3)CCC(=O)N1C1CCN(Cc2ccccc2)CC1 (centres undefined)	none (no result: TRPM1 prom inh, EBV LMP1 NFkB)
CC(=O)CCc1ccc(Oc2nc(-c3cccnc3)nc3ccccc23)cc1	Peg3 prom inh-1 66.0 | Peg3 prom inh-2 inactive
O=C(NC1=C(NC2CCS(=O)(=O)C2)C(=O)c2ccccc2C1=O)c1ccccc1 (centres undefined)	Peg3 prom inh-1 68, CF NFkB inh 79 | Peg3 prom inh-2 49
Cc1noc(-c2ccc(Cl)cc2)c1C(=O)O/N=C(\N)c1ccc(C(C)(C)C)cc1	Peg3 prom inh-1 112 | Peg3 prom inh-2 98
CN(C)c1ccc(Nc2nc(N)c3ccccc3n2)cc1	Peg3 prom inh-1 63, EBV LMP1 NFkB 70, KKLEB cytotox -62 | Peg3 prom inh-2 65
C[C@]12c3[nH]c4ccccc4c3CCN1C(=O)C(CC(=O)NCCc1ccccn1)C[C@@H]2C(=O)N1CCCCC1 (some centres undefined)	none
COc1ccc(S(=O)(=O)N2CCc3ccccc32)cc1C(=O)NC1(C)CCS(=O)(=O)C1 (centres undefined)	none
NS(=O)(=O)c1cccc(NC(=O)COC(=O)/C=C/c2nc3ccccc3s2)c1	none
COc1cc(Nc2ccn3nc(-c4ccc(F)cc4)cc3n2)cc(OC)c1OC	none (no result: TRPM1 prom inh, EBV LMP1 NFkB)
COc1cccc(C(=O)c2sc(NC(C)C)nc2N)c1	Peg3 prom inh-1 105, CF NFkB inh 78 | Peg3 prom inh-2 76
COc1ccc(NC(=O)c2cc(-c3cc(C)cc(F)c3)n[nH]2)cc1OC	none (no result: TRPM1 prom inh, EBV LMP1 NFkB)
O=C(NC1=NCCS1)C1COc2ccccc2O1 (centres undefined)	TRPM1 prom inh 79.8, Peg3 prom inh-1 106.2, EBV LMP1 NFkB 70.7 | Peg3 prom inh-2 82.3
Cc1cc(N2CCN(C(=O)c3ccoc3)CC2)n2nc(-c3ccccc3)cc2n1	none (no result: TRPM1 prom inh)
CCNC(=O)C1(C)CCCN(C(=O)c2cc(-c3ccccc3)cs2)C1 (centres undefined)	none (no result: TRPM1 prom inh, EBV LMP1 NFkB)
COc1cccc(NC(=O)C2(C)CCCN(C(C)C)C2)c1 (centres undefined)	none (no result: TRPM1 prom inh, EBV LMP1 NFkB)
CCCOc1ccc(NC(=O)CC2C(=O)N(CC)C(=S)N2CCCN2CCN(Cc3ccccc3)CC2)cc1 (centres undefined)	TRPM1 prom inh 73, Peg3 prom inh-1 76 | Peg3 prom inh-2 80
OCCNc1c2ccccc2nc2ccccc12	TRPM1 prom inh 88, Peg3 prom inh-1 98 | Peg3 prom inh-2 95
COC(=O)C1=C(CN2CCCc3ccccc32)NC(=O)NC1c1ccc(F)cc1 (centres undefined)	TRPM1 prom inh 86.8, Peg3 prom inh-1 81.3 | Peg3 prom inh-2 66.6
COc1ccc(-c2nc3c(c(SCC(=O)N4CCOCC4)n2)Cc2c(CO)cnc(C)c2O3)cc1	Peg3 prom inh-1 54 | Peg3 prom inh-2 40
